# An excerpt weighted towards active compounds, which were near 2.4% of everything screened.
# D2 ag-1 – activates the human D2 dopamine receptor; 0.53% of 340,000 active; AID 485358; activation, % at 2 µM; HEK293 T-REx D2 cells, calcium flux agonist mode;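 active means activation over 3 SD above normal in the single-dose calcium agonist read, cut at about 30% in these data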; further: 0% is about no effect
# Target sequence (P14416 whole entry, looked up): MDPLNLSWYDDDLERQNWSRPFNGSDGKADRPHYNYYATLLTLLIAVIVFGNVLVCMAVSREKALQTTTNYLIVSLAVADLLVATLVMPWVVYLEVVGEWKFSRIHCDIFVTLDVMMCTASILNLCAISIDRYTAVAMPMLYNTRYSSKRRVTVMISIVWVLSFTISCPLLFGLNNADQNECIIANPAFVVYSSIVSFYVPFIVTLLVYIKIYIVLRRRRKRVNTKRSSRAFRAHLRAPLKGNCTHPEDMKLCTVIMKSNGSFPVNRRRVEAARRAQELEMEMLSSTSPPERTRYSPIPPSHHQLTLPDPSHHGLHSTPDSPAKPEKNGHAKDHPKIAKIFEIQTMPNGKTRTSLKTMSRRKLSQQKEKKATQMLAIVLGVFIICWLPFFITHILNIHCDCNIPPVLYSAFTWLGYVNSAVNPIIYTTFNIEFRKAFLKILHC
#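 Agonism is scored from calcium flux in a force-coupled, inducible HEK293 cell line expressing D2, read kinetically for 180 s after compound addition against dopamine controls.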
# D2 PAM-1 – D2 dopamine receptor (human) potentiation; P14416; HEK293 T-REx D2, calcium flux, EC20 dopamine potentiation; potentiation, % at 10 µM; 0.34% of 340,000 active;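 active means potentiation over 3 SD above the plate norm, cut at about 30% in these data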; further: 0% is about no effect
#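 Potentiation of an EC20 dopamine calcium response measured kinetically over 180 s, after a preceding 180 s compound-only read flagging agonists. Cells: inducible Hek293 Trex D2 line, 4000/well, cultured overnight at 30 C before dye loading.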
# D2 ag-2 – activates the human D2 dopamine receptor | P14416 | DiscoveRx PathHunter D2 beta-arrestin, luminescence, 90 min; 100% = 57 uM dopamine signal | activation, % (concentration not given with the values) | 0.084% of 360,000 active | AID 624465; in the data active means activation above about 40%
#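 Agonist mode: compounds alone added to overnight-plated D2 PathHunter cells for 90 min at 37 C, with 57 uM final dopamine (EC100) defining full response. Beta-arrestin recruitment detected by chemiluminescent reagent, read after 1 h at ambient temperature.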
# D2 antagonist – antagonists of human D2 dopamine receptor. P14416. HEK293 TREx D2 cells, calcium flux, dopamine EC80. inhibition, % at 10 µM. 2% of 340,000 active. AID 485344; in the data active means inhibition above about 30%; inactive means below that, where a call was filed; further: 0% is about no effect
#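 HEK293 T-REx D2 cells, tet-induced, calcium dye no-wash. Cpd pintool add, 180 s kinetic, then EC80 DA, 180 s kinetic. Ca flux read.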
# D2 PAM-2 – positive allosteric modulators of human D2 dopamine receptor. P14416. DiscoveRx D2 beta-arrestin cells, luminescence, 90 min; 100% = 57 uM dopamine signal. potentiation, % (test concentration not listed). 0.23% of 360,000 active; in the data active means potentiation above about 50%
#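 PathHunter beta-arrestin assay in DiscoveRx D2 cells. Compounds were added with an EC20 of dopamine (50 nM final) for 90 min at 37 deg C. Luminescence was read 1 h after detection reagent, with 57 uM dopamine as the EC100 control.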
# * = called active by the depositor; . = not tested or not shown; ! = not active in a repeat.
SMILES,D2 ag-1,D2 PAM-1,D2 ag-2,D2 antagonist,D2 PAM-2
COc1cccc(NC(=S)N(CCCN2CCCC(C)C2)Cc2cccs2)c1 (stereo unspecified),3,-28,1,59*,-15
Cc1c(C(=O)N2CCCCC2)c(S(=O)(=O)NCc2ccc(Cl)cc2)c(C)n1C,1,8,-3,48*,-1
C=CCn1c(O)c(N=NC(=S)Nc2ccccc2F)c2ccccc21,0,-25,-8,68*,-17
C/C(CC(=O)N1CCN(C=O)CC1)=N\NC(=O)c1cc2ccccc2cc1O,0,-10,-6,7,51*
CCOc1ccccc1NC(=O)CN1C(=O)COc2ccc(S(=O)(=O)N3CCOCC3)cc21,0,-2,-2,36*,-16
Cc1ccc(S(=O)(=O)Nc2cc(Cl)c3oc4c(c3c2)C(=O)CC(C)(C)C4)cc1,-2,6,.,.,.
CCCOc1ccc(CNC(=O)c2ccc3c(c2)N(CC)CCS3)cc1,1,-15,-3,50*,-10
Cc1ccc(/C=N/c2sc3c(c2C#N)CCC3)o1,2,8,-2,9,-17
O=C(NC(=S)NCc1ccccc1)c1ccccc1,-1,9,1,36*,-8
COC(=O)c1ccc2nc(-c3cccc(Br)c3)c(Cc3ccsc3)n2c1,.,.,-4,.,-4
COc1ccc(/C=C/c2onc(C)c2S(=O)(=O)N2CCC(C(=O)N3CCCCCC3)CC2)cc1,0,34*,-4,-8,-20
CN(CCN1CCc2ccccc2C1)Cc1nc(Cc2ccccc2F)no1,-2,-12,1,41*,-15
Cc1cccc(NC(=O)NNC(=O)c2cc3occc3[nH]2)c1C,2,16,-2,0,-8
Cc1ccc(CCNC(=O)CCS(=O)(=O)c2cc3c(cc2Cl)NC(=O)CO3)cc1,0,3,.,.,.
CS(=O)(=O)N(CC(=O)N1CCOCC1)c1cccc(Cl)c1,.,.,-3,.,-2
CC1=C(c2ccc(C)c(C)c2)S(=O)(=O)N(Cc2ccc(C(=O)NCc3cccc(C)c3)cc2)C1=O,1,-3,.,.,.
O=C(NC1CC2CCCC(C1)N2Cc1cccs1)c1ccc([N+](=O)[O-])cc1 (stereo unspecified),1,-21,.,57*,.
CC1=C(/C=C/C(C)=C/C=C/C(C)=C\C(=O)O)C(C)(C)CCC1,.,.,-1,.,-5
S=C(Nc1ccc(Oc2ccccc2)cc1)N(CCCN1CCOCC1)Cc1ccccn1,3,-27,-3,-20,-5
S=C(Nc1ccccc1)NC1CCN(Cc2ccccc2)CC1,1,-27,-4,92*,-39
CC1=C(/C=C/C(C)=C/C=C/C(C)=C/C(=O)Nc2ccc(O)cc2)C(C)(C)CCC1,1,16,12,22,56*!
Cc1c(NS(=O)(=O)c2cc(C(=O)NC(C)c3ccccc3)ccc2Cl)c(=O)n(-c2ccccc2)n1C (stereo unspecified),0,-1,4,2,15
COc1cccc(/C=C/C(=O)OCC(=O)Nc2cc(C(F)(F)F)ccc2Cl)c1,2,-7,-1,34*,-3
CCN(CC)c1ccc(NC(=O)c2c(OC)cccc2OC)c(C)c1,1,-11,-2,34*,-2
COC(=O)Nc1nnc(COc2ccccc2)s1,0,-7,1,-9,-8
SMILES,D2 ag-1,D2 PAM-1,D2 ag-2,D2 antagonist,D2 PAM-2
CC(CCN1CCN(c2ccc(F)cc2)CC1)c1ccccc1 (stereo unspecified),2,-21,-5,88*,-33
CCOC(=O)c1sc(N2C(=O)c3oc4ccccc4c(=O)c3C2c2ccc(C(C)(C)C)cc2)nc1C (stereo unspecified),.,-1,.,.,.
Cn1c(CS(=O)Cc2c(Cl)cccc2Cl)nnc1SCc1ccc(Cl)cc1 (stereo unspecified),-1,11,0,31*,-10
O=C(NC1=NCCS1)C12CC3CC(CC(C3)C1)C2,0,-9,3,50*,-9
CCc1noc(C)c1C(=O)NNC(=O)c1cc(OC)c(OC)c(OC)c1,0,-1,1,-10,-6
COC(=O)c1ccc(C(=O)N2CCCC(N3CCN(c4ccc(F)cc4)CC3)C2)nc1 (stereo unspecified),3,8,-1,0,-6
CN1CCN(CCCN2c3ccccc3Sc3ccc(C(F)(F)F)cc32)CC1,1,-30,-3,79*,-29
O=c1cc(-c2ccccc2)oc2cc(OCc3ccccc3)cc(O)c12,1,-8,2,51*,-8
Cc1ccc(OCc2cc(C(=O)N(C)Cc3nccn3C)no2)cc1C,-1,0,-1,-19,-9
O=C(NC1CCN(Cc2ccccc2)CC1)c1cn(-c2ccccc2)nc1-c1cccnc1,0,0,-3,75*,-28
CC1CCCC(C)N1CCCNC(=O)Cn1ncc2c([nH]c3ccccc32)c1=O (stereo unspecified),0,-3,1,8,-9
O=C(O)CC(NC(=O)Cc1ccc(Cl)cc1)c1ccco1 (stereo unspecified),-1,39*,-2,-10,-2
CN1CCc2c(c3ccccc3n2C)C1,1,-20,-1,61*,-45
Cc1nc2sccn2c(=O)c1S(=O)(=O)Nc1cc(C(F)(F)F)ccc1Cl,-1,-2,.,.,.
COc1ccccc1CNc1ccc(-c2nc(-c3cccnc3)no2)cc1[N+](=O)[O-],.,-3,.,.,.
CC1(C)CC(=O)c2cc(OCC(=O)NCCN3CCCc4ccccc43)ccc2O1,34*,-20,2,-10,-20
CC(C)Oc1ccc(C2CC(=O)N(c3ccccc3)C2=O)cc1 (stereo unspecified),.,.,-1,.,22
CCOC(=O)c1sc2nc(CSc3ccccc3)nc(N3CCCN(C)CC3)c2c1C,0,-27,-1,53*,-1
Cc1ccccc1C(=O)NCc1nnc(SCC(=O)N2CCN(c3ccccc3)CC2)n1C,-1,0,-6,39*,-6
Fc1ccc(NC(=S)NC2CC3CCC(C2)N3Cc2ccco2)cc1 (stereo unspecified),.,.,-3,.,-16
Cc1ccc(S(=O)(=O)Nc2cccc(C(=O)NCC(c3ccccc3)N(C)C)c2)cc1F (stereo unspecified),0,-28,-3,79*,-4
CCCc1c(C(=O)N/N=C/C=C/c2ccccc2)nnn1-c1nonc1N,.,.,-1,.,-8
COc1ccc(S(=O)(=O)NC2CCN(Cc3ccccc3)CC2)cc1NC(C)=O,-1,-8,7,9,-4
CCc1[nH]nc2c1C(c1ccc(C)o1)C(C#N)=C(N)O2 (stereo unspecified),0,-8,-2,64*,11

# Screening data: PubChem BioAssay, National Center for Advancing Translational Sciences (NCATS)
